# Values joined by “and” are separate entries in the source; they are usually repeats but may differ in a detail not shown here. Equal values may be shown once. Where a name gives a salt, the structure may show the parent alone.
# Assays:
# Experiment in all cases: cell viability relative to vehicle control; higher = less cytotoxic
# Details in all cases: 10 µM
# K562 = system: K562
# How it was run: (§1)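 CRISPR-edited mutant clones and isogenic wild-type clones from four leukaemia lines were screened against Selleck bioactive, kinase and epigenetic probe libraries, with identity-inconsistent compounds excluded. Each compound was acoustically dispensed at a single 10 µM dose into 384-well plates holding 2000 cells in 50 µL medium per well. After 48 h the supernatant was removed and CellTiter-Glo luminescence was read. Viability was expressed as percent of the on-plate vehicle control and analysed in Genedata Screener.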
# MARIMO = system: MARIMO
# How it was run: as §1
# MOLM14 = system: MOLM14
# How it was run: as §1
# OCI-AML2 = system: OCI-AML2
# How it was run: as §1
SMILES,cell viability (K562; SRSF2 genotype: SRSF2 P95H/wt),cell viability (K562; SRSF2 genotype: SRSF2 wt/wt),cell viability (MARIMO; SRSF2 genotype: SRSF2 P95H/wt),cell viability (MARIMO; SRSF2 genotype: SRSF2 wt/wt),cell viability (MOLM14; SRSF2 genotype: SRSF2 P95H/wt),cell viability (MOLM14; SRSF2 genotype: SRSF2 wt/wt),cell viability (OCI-AML2; SRSF2 genotype: P95H/wt),cell viability (OCI-AML2; SRSF2 genotype: wt/wt)
Nc1nc(=O)[nH]cc1F [Flucytosine (Ancobon)],102% and 98.9%,102%,103%,105%,95.9%,102%,105%,109%
C/C=C(/C)C(=O)OC(=O)/C(C)=C\C [Angelic anhydride],98.7% and 106%,113%,101%,101%,103%,107%,102%,100%
NC(=O)c1cccnc1 [Nicotinamide (Vitamin B3)],106% and 112%,113%,107%,103%,105%,104%,104%,111%
O=C(O)c1ccc2c(c1)C(=O)c1ccccc1C2=O [Anthraquinone-2-carboxylic Acid],100% and 101%,92.5%,98%,92%,102%,98.5%,96.3%,94.9%
Oc1cc(O)c2c(c1)OC(c1ccc(O)c(O)c1)C(OC1(c3ccc(O)c(O)c3)Oc3cc(O)cc(O)c3C(O)C1O)C2 (stereo not given) [Proanthocyanidins],102% and 105%,104%,107%,98.7%,89.9%,102%,92.6%,101%
COc1ccccc1OCCNCC(O)COc1cccc2[nH]c3ccccc3c12 (stereo not given) [Carvedilol],51.6% and 66.2%,52.8%,53%,56.8%,53.6%,56.4%,56.1%,56.2%
C[C@@H]1[C@H](O)[C@@H](C)/C=C/C=C/C=C/C=C/C=C/C=C/C=C/[C@H](O[C@@H]2O[C@H](C)[C@@H](O)[C@H](N)[C@@H]2O)C[C@@H]2O[C@](O)(C[C@@H](O)C[C@@H](O)[C@H](O)CC[C@@H](O)C[C@@H](O)CC(=O)O[C@H]1C)C[C@H](O)[C@H]2C(=O)O [Amphotericin B],97.4% and 101%,104%,110%,103%,93.9%,101%,126%,110%
Nc1ccc(C(=O)O)c(O)c1 [Sodium 4-Aminosalicylate],89.6% and 88.1%,81.3%,85.7%,92.5%,88.7%,88.1%,86.3%,97.5%
CCCCCCCC/C=C\CCCCCCCCCCCC(=O)O [Erucic acid],99.7% and 96.1%,103%,101%,107%,104%,107%,100%,110%
CO[C@H]1/C=C/O[C@@]2(C)Oc3c(C)c(O)c4c(O)c(cc(O)c4c3C2=O)NC(=O)/C(C)=C\C=C\[C@H](C)[C@H](O)[C@@H](C)[C@@H](O)[C@@H](C)[C@H](OC(C)=O)[C@@H]1C [Rifamycin sodium salt],35.1% and 16.3%,13%,4.5%,7.05%,0.49%,0.44%,0.38%,0.42%
Nc1ccc(-c2cccc(C(=O)Nc3cnc4nc(N5CCOCC5)oc4c3)n2)cn1,96.8% and 100%,91.5%,98.3%,91.6%,86%,87.5%,103%,93.7%
CNC(=O)c1ccc(N2C(=S)N(c3ccc(C#N)c(C(F)(F)F)c3)C(=O)C2(C)C)cc1F [MDV3100 (Enzalutamide)],84.9% and 91.7%,89.2%,90.4%,89.1%,89.2%,90.3%,83.3%,80.3%
CN(C/C=C/C#CC(C)(C)C)Cc1cccc2ccccc12 [Terbinafine],99.7% and 97.5%,103%,96.2%,108%,104%,105%,105%,110%
CCCCCCCCCCCCCCCCCCCC(=O)O [Arachidic acid],95.7% and 93.1%,98.9%,96%,96.3%,96.1%,103%,103%,109%
N[C@@]1(C(=O)O)CS(=O)(=O)[C@H]2[C@H](C(=O)O)[C@H]21,104% and 109%,115%,107%,105%,109%,113%,113%,98.1%
COC(=O)c1cc(O)c(O)c(O)c1 [Methyl gallate],103% and 104%,96.7%,89.7%,101%,90.6%,104%,96.9%,110%
CCCCNC(=O)NS(=O)(=O)c1ccc(C)cc1 [Tolbutamide],98% and 102%,102%,105%,116%,102%,105%,101%,110%
Nc1cccc2c1CN(C1CCC(=O)NC1=O)C2=O (stereo not given) [Lenalidomide (CC-5013)],98.2% and 96.6%,94.8%,97.1%,101%,91.3%,93.5%,118%,113%
CC(=O)O[C@@H]1C[C@@]23C[C@@]24CC[C@H](O[C@@H]2OC[C@@H](O)[C@H](O)[C@H]2O)C(C)(C)[C@@H]4CC=C3[C@]2(C)C[C@@H]3OC4(C[C@@H](C)[C@@H]3[C@@]12C)OC(O)C1(C)OC41 (stereo not given in full) [Cimicifugoside],110% and 103%,105%,109%,111%,108%,106%,99%,96%
CC(C)OC(=O)CCC/C=C\C[C@@H]1[C@@H](CC[C@@H](O)CCc2ccccc2)[C@H](O)C[C@@H]1O [Latanoprost],93% and 96.4%,90.1%,89.6%,92.5%,88%,103%,97.8%,98.3%

# Source: the supplement of paper PMC10981050
